PGK inhibitor = blocks T. brucei phosphoglycerate kinase | P07378 | PGK/GAPDH coupled, Kinase-Glo luminescence, 60 min | Potency, µM (series often up to 57.5 µM), for inactives: top-dose activity change, negative = inhibition, most hits filed as inhibitors | 380,000 compounds, 0.043% hits; further: nearly all actives have a fitted effect of over 60% in size
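Luminescent ATP detection (Kinase-Glo Plus) follows a 60-minute room-temperature incubation, with wells lacking PGK as controls. Buffer: 100 mM TEA (pH 7.6), 5 mM MgCl2, 0.01% Tween-20. Coupling enzyme GAPDH (100 nM final) supplies unstable 1,3-BPG in-well.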
Pin1 inhibitor = inhibitors of human Pin1; Pin1 FP peptide displacement, HiFluor488, 10 min; Potency, µM (highest dose often 115 µM), without a hit: top-dose activity, negative = inhibition, actives largely listed as inhibitors; 390,000 compounds, 0.009% hits; AID 504891; active means well fitted inhibition curve with a large enough effect in the polarisation, with a control signal flat, not every such curve was filed as active; inconclusive means small, poorly fitted or top-dose-only effect, or effect the other way, or a change in a side signal; inactive means no such curve, though single readings can be large or run the other way; the % refers to the polarisation
Target sequence (Q13526 whole entry, looked up): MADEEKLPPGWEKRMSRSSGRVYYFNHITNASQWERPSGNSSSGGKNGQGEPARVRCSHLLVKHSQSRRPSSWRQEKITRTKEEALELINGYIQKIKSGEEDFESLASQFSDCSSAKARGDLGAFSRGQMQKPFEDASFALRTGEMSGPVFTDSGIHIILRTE
GLS inhibitor = blocks human kidney-isoform glutaminase activity. GLS enzymatic activity, qHTS titration. Potency, µM (series often up to 45.5 µM), for inactives: at the top dose activity change, negative = inhibition, most hits filed as inhibitors. 410,000 compounds, 0.21% hits. AID 624170
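Read-out is an Amplex red fluorescence increase coupled through glutamate oxidase and HRP, measured before and after 30 min room-temperature incubation. hKGA is in 45 mM KH2PO4 (pH 8.2) with 0.02% Tween-20; glutamine added as 1mM solution.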
mIDH1 inhibitor = human IDH1 R132H inhibition | IDH1-R132H enzyme, NADPH consumption, diaphorase/resazurin fluorescence | O75874 | AID 602179 | 390,000 compounds, 0.093% hits | Potency, µM (series often up to 76.6 µM), for the others: top-dose activity change, negative = inhibition, hits mostly inhibitors; further: nearly all actives have a fitted effect of over 65% in size
Target sequence (O75874 whole entry R132H, stated change not applied): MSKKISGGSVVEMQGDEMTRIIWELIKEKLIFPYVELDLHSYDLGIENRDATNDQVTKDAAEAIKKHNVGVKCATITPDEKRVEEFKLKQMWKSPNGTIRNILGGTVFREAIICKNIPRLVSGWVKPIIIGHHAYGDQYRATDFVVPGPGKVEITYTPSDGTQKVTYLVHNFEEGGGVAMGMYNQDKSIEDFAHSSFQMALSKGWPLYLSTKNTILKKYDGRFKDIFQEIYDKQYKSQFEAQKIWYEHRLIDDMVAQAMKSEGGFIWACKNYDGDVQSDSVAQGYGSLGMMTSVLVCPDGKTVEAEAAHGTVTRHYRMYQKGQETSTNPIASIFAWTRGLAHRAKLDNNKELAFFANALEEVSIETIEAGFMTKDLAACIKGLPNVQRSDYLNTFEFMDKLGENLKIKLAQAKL
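IDH1-R132H (0.5 ug/mL) preincubated 30 min with compound, then NADPH (0.016 mM) and alpha-KG (2 mM) added; 80 min at RT, pH 7.5. Remaining NADPH coupled via diaphorase/resazurin to fluorescence (540/590 nm); concentration-response curves normalized to no-enzyme control.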
The depositor's hits bear a star; i = inactive; ? = inconclusive; nt = no result given. An excerpt weighted towards active compounds, which were near 0.33% of everything screened. Unless noted, the call rests on the fitted dose curve; in most records, active means well fitted curve in the direction sought with a large enough effect; inconclusive means small, poorly fitted or top-dose-only effect, or another doubt; inactive means no such curve, though single readings can be large; an effect the other way counts as inactive or inconclusive. On the % scale 0 is the no-effect control and ±100 the full control effect; potency means the concentration at half of the fitted maximal effect.

SMILES	PGK inhibitor	Pin1 inhibitor	GLS inhibitor	mIDH1 inhibitor
Cc1ccc(O)c(N=Cc2sc3ccccc3c2Cl)c1	-8%	-1%	11µM*	14%
CCOC(=O)c1[nH]c2ccc(OC)cc2c1NS(=O)(=O)c1ccc(Cl)s1	5%	5%	7.1µM*	11%
COc1ccc(C2Nc3ccccc3C(=O)N2Cc2ccccc2)cc1COc1ccccc1OC (stereo not given)	nt	8%	nt	nt
S=C(NCCCc1cnc[nH]1)NCCN(Cc1ccc(Cl)c(Cl)c1)c1ccc(Br)cn1	nt	7%	nt	nt
Cc1ccc(NC(=O)CN2C(=O)S/C(=C\c3cc(Cl)c(OCC(=O)O)c(Cl)c3)C2=O)cc1	?	nt	?	37µM*
O=C1/C(=C/C=C/c2ccco2)SC(=S)N1c1ccc(O)cc1	?	?	?	0%
COc1cc(C=NCc2ccccc2)ccc1O	-1%	nt	25%	-1%
COc1cc2cc(CNc3ccccc3)c(=O)n(CC(=O)Nc3cc(C)cc(C)c3)c2cc1OC	-9%	-7%	?	13%
CC(C)C[C@@H](CNCC(=O)[C@H](Cc1c[nH]c2ccccc12)NC(=O)c1[nH]cnc1C(=O)N[C@@H](C)CN)NC(=O)c1nc[nH]c1C(=O)N[C@@H](CC(=O)O)C(=O)O	6%	0%	10µM*	-4%
Cc1nn(-c2ccccc2)c(Cl)c1/C=N/Nc1ccc(Cl)c(C(=O)O)c1	-4%	0%	16µM*	5%
COc1ccc(-c2ccc3ncnc(NCc4nc(C)cs4)c3c2)cc1OC	nt	-3%	nt	nt
COCCN1C(=O)c2oc3ccccc3c(=O)c2C1c1ccc(OC)c(OC)c1 (stereo not given)	28µM*	-15%	-6%	13%
COc1ccc(-c2cc(C(F)F)n3ncc(C(=O)Nc4cc(C)on4)c3n2)cc1	9%	-3%	0.71µM*	6%
C=CCn1c(SCc2nc3sc(C(=O)O)c(C)c3c(=O)[nH]2)nnc1-c1ccccc1	-12%	-1%	-4%	-2%
CCOc1ccc(-c2cc3nc(C4CCN(C(=O)OC(C)(C)C)CC4)c(C(=O)Nc4c(C)cccc4C)cn3n2)cc1	-13%	55%	11%	-7%
CN(Cc1nccs1)c1ncnc2ccc(-c3ccc4c(c3)OCO4)cc12	nt	-1%	nt	nt
O=C1c2ccccc2C(=O)N1c1ccncc1	nt	3%	nt	nt
CSc1ccc(/C=N/Nc2cccc(C(=O)O)c2)cc1	?	19µM*	27%	8%
O=c1c2cc([N+](=O)[O-])ccc2sn1-c1ccccc1	-3%	nt	10µM*	1%
O=C(NN1C(=O)/C(=C/C=C/c2ccco2)SC1=S)c1ccncc1	14µM*	?	7.9µM*	-9%
O=C(O)c1cc(O)c2c(c1)C(=O)c1cc(O)cc(O)c1C2=O	?	?	18µM*	-1%
C#CC1(OC(C)=O)CCC2C3CCC4=CC(OC(C)=O)CCC4C3CCC21C (stereo not given)	nt	nt	-5%	nt
Cc1ccc(N2C(=O)CCSC23C(=O)N(Cc2ccc(F)cc2)c2ccccc23)cc1 (stereo not given)	9%	-1%	2%	?
Cc1ccc(NS(=O)(=O)c2cc3c(cc2F)NC(=O)CC3)cc1Cl	nt	-4%	nt	nt
N=c1c2c(ncn1-c1ccccc1)Oc1ccc3ccccc3c1C2c1ccc2c(c1)OCO2 (stereo not given)	nt	84%	nt	nt
SMILES	PGK inhibitor	Pin1 inhibitor	GLS inhibitor	mIDH1 inhibitor
O=S(=O)(c1ccc2c(c1)OCCO2)N1CCN(S(=O)(=O)c2cc(F)c(Br)cc2F)CC1	nt	0%	nt	nt
N=c1c(S(=O)(=O)c2ccc(Br)cc2)cc2c(=O)n3ccccc3nc2n1C1CCCC1	4%	-2%	3%	-6%
O=S(=O)(c1ccc(NC(=S)N2CCN(c3ccc(O)cc3)CC2)cc1)N1CCOCC1	i	1%	7.1µM*	-7%
CC(=O)c1ccc(N=C2C(=O)Nc3ccccc32)cc1	16%	3%	4%	26µM*
O=c1nc(/C=C/c2ccc(O)c(O)c2)oc2ccccc12	-6%	1%	5.6µM*	9%
COc1ccc(-c2cc(C(F)F)n3ncc(C(=O)Nc4c(C)n(C)n(-c5ccccc5)c4=O)c3n2)cc1	i	-7%	7%	3%
N#CC1=C(N)C(C#N)(C#N)C(c2cccnc2)C2CN(C(=O)OCc3ccccc3)CC=C12 (stereo not given)	15%	?	-7%	52µM*
Oc1cccc(/C=N/NC(=S)Nc2cccnc2)c1O	-16%	?	10µM*	4%
C(=C1NCCN1)c1cccc2ccccc12	nt	nt	-6%	nt
Nc1cccc2c(O)cc(S(=O)(=O)O)cc12	18µM*	?	2.8µM*	21%
Cc1ccc(OCc2ccoc2C(=O)O)cc1C	?	-8%	18µM*	4%
NC(=O)C1CCN(c2ncc(-c3cccc(N4CCOCC4)c3)s2)CC1	nt	-3%	nt	nt
Nc1nc(N)c2c(n1)CN(Cc1ccc(Cl)cc1)C2	-9%	nt	11µM*	2%
O=C(CC1SC(=O)N(c2ccccc2)C1=O)Nc1cccc2ccccc12 (stereo not given)	-1%	0%	10µM*	-2%
CC(C(=O)Nc1ccc(C(=O)O)c(O)c1)N1C(=O)/C(=C\c2ccco2)SC1=S (stereo not given)	?	?	18µM*	0%
CSc1nc(SCC(=O)O)c2sc3nc(-c4ccccc4)c4c(c3c2n1)CCC4	?	nt	14µM*	-3%
CC(C)C[C@H](NC(=O)[C@@H]1Cc2c([nH]c3ccccc23)C2c3ccccc3C(=O)N21)C(=O)N1CCC[C@@H]1C(=O)O (stereo not given in full)	9%	?	13µM*	-7%
CC1(C)SC2C(N3C(=O)C(c4ccccc4)NC3(C)C)C(=O)N2C1C(=O)O (stereo not given)	nt	nt	28µM*	nt
Cc1ccc(NS(=O)(=O)c2cc3c(cc2N2CCC2)NC(=O)CC3)cc1C	nt	-3%	nt	nt
COc1ccc(C(c2c(N)[nH]c(=S)[nH]c2=O)c2c(N)[nH]c(=S)[nH]c2=O)cc1	i	-9%	11µM*	-7%
Cc1ccc(OCc2ccc(C(=O)O)o2)cc1C	-5%	2%	3%	-1%
CN1C(=O)/C(=C2\SC(=S)N(CCCCCC(=O)O)C2=O)c2ccccc21	-7%	-3%	-2%	4%
CCN(CC)c1ccc(/C=C2\CCC(/C=N/NC(=O)c3ccc(=O)n(C)c3)=C2N2CCOCC2)cc1	13%	?	7.1µM*	5%
CCOc1ccccc1-c1c2cc(O)c(=O)cc-2oc2cc(O)c(O)cc12	?	?	?	13µM*
CCc1ccc(NCc2cc3cc4c(cc3n(CC(=O)Nc3ccc(Cl)cc3)c2=O)OCO4)cc1	-7%	?	13µM*	6%
CC(=O)c1cccc(N(C(=O)Cn2nnc3ccccc32)C(C(=O)NC2CCCCC2)c2cn(C)nc2C)c1 (stereo not given)	i	-15%	7.9µM*	3%
CCC(Sc1nc(C)cc(C)n1)C(=O)Nc1cc(C)on1 (stereo not given)	-5%	-3%	15%	11%
O=C(Nc1ccccc1)C1CCN(c2nc(-c3ccc(Br)cc3)cs2)CC1	nt	32%	nt	nt
Nc1ccc2c(O)cc(S(=O)(=O)O)cc2c1	?	?	4µM*	31%

Assay outcomes (PubChem BioAssay)
